Whole data set: some 59,000 sequences, median the read-out near -0.00055, cut for the lowest 2% near -2. The sample as a whole holds a higher share of the lowest values than the screen did.

The nature of the experiment: Identification of proteins required for the processing of the EWS-FLI1 nascent transcript.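 Also: robust z of luciferase light less the median z of siRNAs with the same seed.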 Conditions: TC32 Ewing sarcoma NR0B1-luc vs CMV-luc (EWS-FLI1 target promoter against control promoter), 48 h; screened at 20 nM (by protocol). The essentials: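 TC32 Ewing sarcoma cells carrying NR0B1-promoter or CMV-promoter luciferase reporters were reverse-transfected with single siRNAs at 20 nM, three per gene genome-wide. Luminescence was read after 48 h and normalized to non-targeting controls.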
UACGCUUGAAGUACCGAUG against SLC7A1 displayed a seed-corrected z-score of -2.19. The sequence UUCCCAUACCCUAUGGUCG against KCNK10 had a seed-corrected z-score of -0.13. For the sequence UCAGCAUAUAGCAGGAUCC against NPR2, the seed-corrected z-score was -0.565.

As for UCUCCUCAAAGCACCAGCC against LOC653712, the seed-corrected z-score was -0.019. The value for UUUGGAAUCAUCCAGGAAA against C8orf82 was 0.192; that for UGUCUAAUAAGGCCUGAGC against ZFP3 was -0.177; that for AUACUUGUACAAUCGGUGC against DIDO1 was 0.123. The result for UUGAUUCGCAACCAUAGCC against BTBD7 reads -2.52. In turn, ACAGAUGUCACACUCGAAG against ZNF581 registered a seed-corrected z-score of 0.251.

On to UCGGUUUUCCUCAAAAUGG against SESN1, for which the seed-corrected z-score is 0.94.

UAGUUGUCAGUGAAGACUG against VIP returned a seed-corrected z-score of -2.09. The result for UUACCUGCAGAAACCUUCU against MUC1 reads -2.32; that for UGCUAAAAUAGUCGCAUCC against LOC727919, -0.265. The value for AUAGUUAUUCUUGUCGGGC against HVCN1 was -0.696; that for UCUGAUUCCGCUUCUGAGC against SIGLEC10 was 0.63; that for AAUGAUCCCACAGAUAUCA against IKZF1 was 0.796. The value for UCUCGAAUGAGAAUGCUCC against CSTF3 was -0.0852. Turning to ACAAUGUAUACUGUAGUCC against CDHR2, the seed-corrected z-score was 0.247. Sequence UGAUUGUUGACUGACGAUG against DMXL1 yielded a seed-corrected z-score of 1.23. The value for UUUCUUUUCGGCUCUAGGG against NKX2-5 was -1.12; that for UUUUCUAAUAUGCUAACUG against BMP8A was -0.422; that for UGUUAUCCGAGUAUAAUAC against PSMD12 was -2.56. The value for AAUUUUAUCACCCAGAAAC against FCGR2B was 0.134. The value for UUAUCGUCAUGGUAAACAC against GXYLT1 was 0.378.

Sequence UGAGUGUAGAGCAGCCACU against NEU2 yielded a seed-corrected z-score of -2.8. The value for UCGAUCUUCAGGUCGUUGC against ATXN1 was -0.921. The value for UCUGGAUCUGGUUUGCUGC against ZBTB3 was -1.18; that for AAUGGAUGCAGUGUCAAGC against PAK1IP1 was 1.75; that for AUGCAAGUAACUGAGAUCG against CLEC14A was -1.2. The result for UAAAGAUUACCUGAGACCG against FBXO36 reads 0.489. In turn, UAUUUCACCAUCUCCGAGC against MAGEF1 gave a seed-corrected z-score of -2.32. The value for UCACUGUCGCCGUCAAAGC against CCKBR was -2.68. The value for UUUCAUGCGACGGUUUUGG against HOXC4 was -0.731; that for UCUUGAACCGGAUCGAUGC against TTLL9 was -0.369.

In the case of UUGUCCUUCAGGAACACCG against EPB41L1, the seed-corrected z-score came out at 0.385. The value for UUGGUCUAGACUACUCUCC against KRT5 was -0.431; that for UUCAGGAUCGCGGUUAUCA against OR4X2 was 0.269. The value for UCAGGAUCUGUGGAUACUG against COPB2 was -2.55; that for UAAGUACUCUCAACACUGC against PIN4P1 was 0.00579; that for UGUCUUCUAAGUAGAGCCU against VIPR2 was -2.47. The result for UGUUAGGUAAGGCUAGGUC against UTS2B reads 0.63. As for UUCCUGCUGCGUACACUUC against KCNAB3, the seed-corrected z-score was -0.0212. The value for UAGGAUUACAGCAAUCAUC against 11-Mar was 0.0159; that for UUUGGAGACAACAAGGUCG against SYN3 was -0.442. The value for UAAGAUAUCUGACCACUAG against ZNF620 was 0.641. The result for AUAUGGUCAAAUGAGUUAG against KIF3B reads 1.67; that for UUAUAAAAUUUGGUGAUGG against CNNM2, -2.17. In turn, UUGAUAUAAACUCUGACAC against PDE4D yielded a seed-corrected z-score of 0.567. The value for UUUACGAUAAUCAACCUUC against BCO1 was 0.641; that for UUGUUAUGAAUGUACAUCG against TMEM181 was -5. As for UACUUUACAACAUAUGGGC against STK3, the seed-corrected z-score was -0.0972. The value for UUCCUGACGAGGUACACUG against GAS2L2 was 0.821; that for UCCAUAUCCCAUGACAUGC against SLC17A6 was -0.139; that for UCCAGUUGUAUGUAAGGGC against ZDHHC6 was -1.09. The value for UUUCUUAACUGAGUUCCUC against BMF was -0.0574; that for UUCAGCAUCUUUGUCGACC against RTFDC1 was -0.168; that for AAAACUUGCACCUUCGUGU against ARMC10 was -0.114. The sequence UGGUCAUUUGGUAUGAGGC against CAPRIN2 returned a seed-corrected z-score of 0.0796.

In turn, AUGUUGCCCACGUCCUUGG against RABIF showed a seed-corrected z-score of -3.06.

With UAUACGAUAAUGAAAUUCC against SPINK13, the seed-corrected z-score amounted to 0.358. The value for CUUCAUAGUGGUGUCCACG against MUC3B was -0.292; that for UUGGUUAUUCGAAGAGCUG against ME1 was -0.246. The result for UUUGGUCCAAAUUCACUCC against C2orf76 reads -2.66; that for UUAUGGAAUGUCGUUUUCC against FAM228A, 0.0891; that for UUUAAGGCAUCAUCUAGAC against DHFR, -0.615. The value for UGUUGUUGUGACAAAAUCG against EIF5 was 0.296; that for UAACUUAGAAUUCCAUUUU against DMRTA2 was 0.067; that for UGUACGAUGAAGGUCAUGC against SLC34A2 was -0.00732. In the case of AUAAGAUUGGAAUUCGACG against ARL6, the seed-corrected z-score is 0.549. UGUACUUUGGAACUAGUCC against ENKUR showed a seed-corrected z-score of 0.00323. In the case of AUUUCCUUGAUUGUCAUCC against SERPINB7, the seed-corrected z-score was -2.22. The result for UCCUUGGACAUCAAGAGCC against C16orf91 reads -0.516; that for UUUGACGAAAUGGGAAUCC against OMD, -0.258; that for UUGGGAUUCAGGUUCCGCU against TCF3, -0.377. The value for UCUGAGUCCUCUGUAACCU against MZF1 was -2.17. In turn, UCUCCUUACAUAACACUUC against EPHX2 had a seed-corrected z-score of 0.0978. The value for UCCAGUUCUUUCUUGGUCG against GTPBP6 was 0.447. The result for UAAAUAGCAAAUUGCAUAC against DNAJB3 reads 1.32.

The sequence AAUGAAGCAGUUCAUAAGC against ST3GAL6 came in with a seed-corrected z-score of 0.107. The result for AACCGAGUCAGAAUGGUGC against SDC1 reads 0.384; that for UACAGAAUGGUUGUCUUGC against ARF4, 0.573; that for UAUGGGACACUUAUUGGAG against PVRIG, -0.543. The value for UUGGGUGCAAGAAUGUCCA against CHTF18 was -2.47; that for UUCCUUGGAGCUGGGAUCU against PSORS1C1 was -1.32.

Source of the values: PubChem BioAssay AID1159506 (National Center for Advancing Translational Sciences (NCATS), 2015).
